We go through 40 compounds from PubChem BioAssay (NCATS).

Activity calls are given as the source filed them. Calls come from the whole dose curve; as a rule, active = well fitted curve in the direction sought with a large enough effect; inconclusive = small, poorly fitted or top-dose-only effect, or effect the other way, or another doubt; inactive = no such curve, though single readings can be large or run the other way.

The experiment in a line: Inducers of the Endoplasmic Reticulum Stress Response (ERSR) in human glioma: Validation (AID 504836). The settings on record: human glioma cells, ER stress response reporter; series mostly up to 38.3 µM. The text has this:
Primary protein unfolding takes place for many diseases, including diabetes and hypoxia, , and triggers a reaction in the cells called ER stress response (ERSR). ). ERSR is designed as a repair mechanism, but ultimately leads to cell death via apoptosis if conditions triggering protein unfolding persist (1). The molecular clue to ERSR activation is the enhancement of the expression of key molecular chaperones, including the glucose regulated protein (GRP) 78. GRP78 is the main sensor for protein folding and the main actuator of the ERSR.
In a collaboration between the Southern Research Institute and the NIH Chemical Genomics Center, a cell based screen was developed that reliably uses GRP78 as a sensor to identify small molecules as inducers of ERSR. In resting conditions, GRP78 binds proteins and acts as a natural repressor. Once unfolded proteins are present in the ER, GRP78 releases some of the repressors and binds to the unfolded proteins. The release of the repressors executes the ERSR program. Using a human glioma cell line in a miniaturized, luminescent format, a high-throughput screen was developed to identify actuators of the ERSR.
(1) Soboloff, J. and S. A. Berger (2002). "Sustained ER Ca2+ depletion suppresses protein synthesis and induces activation-enhanced cell death in mast cells." J Biol Chem 277(16): 13812-20.
NIH Chemical Genomics Center [NCGC]
NIH Molecular Libraries Probe Centers Network [MLPCN]
Assay Submitter (PI): Maurizio Grimaldi, Southern Research Institute
Stable transfected human glioma cell line, U87-MG, are dispensed at density 1000 cells/well into Greiner white solid bottom 1536-well assay plates. Compounds are transferred via Kalypsys pin tool equipped with 1536-pin array (10nl slotted pins, V&P Scientific, San Diego, CA). The assay plates will be incubated for 16 hours and developed by adding appropriate quantities of the Promega Bright Glo reagent. The plates will be incubated at room temperature for 10 minutes prior to being transferred into a ViewLux high-throughput CCD imager (PerkinElmer), wherein end-point measurements of luminescence are acquired.
Regarding `C[Se]C[C@H](N)C(=O)O`, the compound was called inactive. Under `COc1ccc(OC)c(C(O)C(C)N)c1` (stereo not given) stands “inactive”; under `Oc1ccc2c3c1O[C@H]1c4oc5ccccc5c4C[C@@]4(O)C(C2)N(CC2CC2)CCC314` (stereo not given in full), “inactive”. Turning to `COc1ccc2[nH]c3c(c2c1)CCNC3`, the call was inactive. Under `CCCN(CCC)[C@@H]1CCc2cccc(O)c2C1` stands “inactive”; under `C=CCN(C1=NCCN1)c1c(Cl)cccc1Cl`, “inactive”; under `C[N+](C)(C)CCOC(=O)CBr`, “inactive”. Under `Cc1sc2ccccc2c1CC1=NCCN1` stands “inactive”; under `CC(N)Cc1c[nH]c2ccc(O)cc12` (stereo not given), “inactive”; under `CC(Cc1ccc(OCC(=O)O)cc1)NCC(O)c1cccc(Cl)c1` (stereo not given), “inactive”. Turning to `O=[N+]([O-])/C=C/c1ccc2c(c1)OCO2`, the result was inactive. Under `c1ccc2c(N3CCNCC3)cccc2c1` stands “inactive”. Under `CN1CC[C@@]2(C)c3cc(O)ccc3N(C)C12` (stereo not given in full) stands “inactive”; under `CC(N)c1cccc(Cl)c1Cl` (stereo not given), “inactive”; under `CC(C)CC(NP(=O)(O)O[C@@H]1O[C@@H](C)[C@H](O)[C@@H](O)[C@H]1O)C(=O)NC(Cc1c[nH]c2ccccc12)C(=O)O` (stereo not given in full), “inactive”. Under `CCCn1c(=O)c2[nH]c(C3CCCC3)nc2n(CCCOC(=O)c2ccc(S(=O)(=O)F)cc2)c1=O` stands “inactive”; under `C[C@H](N)Cc1cccc(C(F)(F)F)c1`, “inactive”; under `COc1ccc2c(c1O)-c1cccc3c1[C@@H](C2)N(C)CC3`, “inactive”. On to `O=[N+]([O-])c1cc(O)c(O)c([N+](=O)[O-])c1`, for which the compound was called inactive.

With `NNC(N)=O`, the call was inactive. Turning to `COC(=O)N1CCN(C(=O)Cc2ccc(Cl)c(Cl)c2)C(CN2CCCC2)C1` (stereo not given), the compound was classed as inactive. Under `O=C1CC[C@@]2(O)C3Cc4ccc(O)c5c4C2(CCN3CC2CC2)[C@H]1O5` (stereo not given in full) stands “inactive”; under `C/C(O)=C(\C#N)C(=O)Nc1cc(Br)ccc1Br`, “inactive”; under `CCOC(=O)c1ncn2c1[C@@H]1CCCN1C(=O)c1cc(OC)ccc1-2`, “inactive”.

Turning to `C=CCN1CC[C@]23c4c5ccc(O)c4O[C@@H]2/C(=N/N=C2\CC[C@@]4(O)C6Cc7ccc(O)c8c7[C@@]4(CCN6CC=C)[C@@H]2O8)CC[C@@]3(O)C1C5`, the call was inactive.

Consider `Cc1[nH]c2ccc(O)cc2c1CCN`, for which the result was inactive. Under `Cc1c2ccncc2c(C)c2c1[nH]c1ccccc12` stands “inactive”; under `C[C@H](N)CN1CCc2ccc(Br)cc21`, “inactive”. For `CCCN1CC[C@@H]2c3cc(O)ccc3CC[C@@H]21`, the compound was classed as inactive. Under `CCCn1c(C)c(C(=O)c2ccc3ccccc3c2)c2ccccc21` stands “inactive”; under `C=CCN1CCc2cccc3c2[C@H]1Cc1ccc(O)c(O)c1-3`, “inactive”. Consider `Nc1ccc(CCN2CCN(c3cccc(C(F)(F)F)c3)CC2)cc1`, for which the compound was called inactive. As for `CCCN(CCC)CCc1ccc(O)c(O)c1`, the call was inactive. Under `CC(C)[C@@]1(NC(=O)[C@@H]2C[C@@H]3c4cccc5[nH]cc(c45)C[C@H]3N(C)C2)O[C@@]2(O)[C@@H]3CCCN3C(=O)[C@H](Cc3ccccc3)N2C1=O` stands “inactive”. Under `CN(N=O)c1ccc(O)c(O)c1` stands “inactive”; under `CN1CCc2cccc(Cl)c2CC1`, “inactive”; under `N[C@@H](Cn1oc(=O)[nH]c1=O)C(=O)O`, “inactive”.

As for `CCCN1CCc2cccc3c2[C@H]1Cc1ccc(O)c(O)c1-3`, the call was inactive. On to `O=C1C=CC(=O)C=C1`, for which the outcome was inactive. Under `C[C@@H]1O[C@H](C[N+](C)(C)C)CS1` stands “inactive”.
